According to PubChem BioAssay:
Measured potencies and affinities stand elsewhere. Active and inactive are the calls of the source. No cut-off is given here; in the data, nearly all actives have IC50 up to about 0.91 µM.

These molecules were tested against Calcium-dependent protein kinase 4 (Plasmodium falciparum (isolate 3D7)) (UniProt Q8IBS5) (assay: PfCDPK4 kinase inhibitors, biochemical, TCAMS library (AID 1159588)). Conditions: recombinant PfCDPK4, Kinase-Glo ATP depletion luminescence.
Chain of Calcium-dependent protein kinase 4 (Plasmodium falciparum (isolate 3D7)) (Q8IBS5 whole entry, looked up): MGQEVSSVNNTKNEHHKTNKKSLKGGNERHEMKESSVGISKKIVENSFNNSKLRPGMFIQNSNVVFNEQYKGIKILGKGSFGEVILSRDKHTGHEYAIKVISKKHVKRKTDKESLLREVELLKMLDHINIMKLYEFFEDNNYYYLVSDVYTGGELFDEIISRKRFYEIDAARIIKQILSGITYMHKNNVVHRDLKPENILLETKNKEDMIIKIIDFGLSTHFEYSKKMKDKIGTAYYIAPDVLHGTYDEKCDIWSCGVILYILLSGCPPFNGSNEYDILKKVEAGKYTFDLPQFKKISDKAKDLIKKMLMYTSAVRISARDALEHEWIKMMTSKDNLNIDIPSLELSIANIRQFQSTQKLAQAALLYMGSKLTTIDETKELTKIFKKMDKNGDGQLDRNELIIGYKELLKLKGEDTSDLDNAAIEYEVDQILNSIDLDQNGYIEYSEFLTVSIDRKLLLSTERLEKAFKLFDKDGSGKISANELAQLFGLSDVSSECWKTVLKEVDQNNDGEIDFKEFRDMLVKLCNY

outcome, inactive:
FC(F)(F)c1ccc2nc(-c3cccc(-c4ccc(CNCc5cnn(-c6ccccc6)n5)cc4)c3)[nH]c2c1
N=C(N)c1cc(Cl)cc(NC(=O)Nc2cc(Cl)cc(C(=N)N)c2)c1
COc1cccc(C=CC(=O)N(CCN)Cc2ccccc2)c1
Cn1nc(C(F)(F)F)c(-c2ccc(Br)cc2)c1NC(=O)Cc1ccccc1F
CN(C)CCCN1C(=O)c2[nH]nc(-c3ccc(Cl)cc3O)c2C1c1ccc(Cl)cc1 (stereo not given)
COc1ccc2nc(-c3cc(-c4ccc(NC(=O)C(C)C)cc4)cnc3N)[nH]c2c1
COc1cc(NC(=O)c2nn(CCCN3CCC(N4CCCC4)CC3)cc2-c2ccc(Cl)c(Cl)c2)cc(OC)c1OC
O=C(Nc1ccccc1)Nc1cccc(-c2cc(CNCCc3ccccc3)sc2-c2ccncc2)c1
O=C(Nc1cccc(C(F)(F)F)c1)NC1CCN(c2ccnc3cc(Cl)ccc23)C1 (stereo not given)
Cc1onc(-c2c(Cl)cccc2Cl)c1C(=O)NC1=NC(C)(C)ON1c1ccccc1
CCOc1ccccc1C(=O)Nc1cccc(-c2nc3ncccn3c2C)c1
CCOc1cc(C)c(C2CCN(CCCCNC(=O)c3ccc(NC(=O)c4ccc(Cl)cc4)cc3)CC2)cc1C
CC(C)Cn1cc(C2CCN(CCN3CCC(CNC(=O)c4ccc(NC(=O)c5cc(Cl)cc(Cl)c5)cc4)CC3)CC2)c2ccccc21
Fc1ccc2nc(-c3ccc(-c4ccc(CN5CCN(CCN6CCOCC6)CC5)cc4)s3)[nH]c2c1
COc1ccc(-c2nc(NC(=O)Cc3ccc4c(c3)OCCO4)sc2C)cc1
Nc1ccc(-c2cc(Cl)cc(Cl)c2)cc1-c1cc2ccccc2[nH]1
CC(CNc1ccnc(Nc2ccc3[nH]c(=O)[nH]c3c2)n1)c1ccccc1 (stereo not given)
CCCCCCCN1CC[C@@H](CCCc2ccnc3ccc(OC)cc23)[C@@H](CNC)C1
NC1(C(=O)O)Cc2ccc(Cl)cc2C1 (stereo not given)
COc1ccc(CN(C)Cc2ccc(NC(=O)c3cccc4c(=O)c5cccc(C)c5[nH]c34)cc2)cc1OC
Cc1ccc(-c2nc3ccc(C(=O)NC4CCN(Cc5ccccc5)CC4)cc3[nH]2)cc1
Cc1ccc(O)cc1Nc1ccnc2cc(-c3ccncc3)ccc12
O=S(=O)(Nc1cccc(CCN2CCC(N3CCCCC3)CC2)c1)c1cccc2cccnc12
O=C(NC(=O)c1ccccc1)NC1CCN(c2ccnc3cc(Cl)ccc23)C1 (stereo not given)
Cc1c(Cl)cccc1S(=O)(=O)N1CCCCC(c2ccc(C(F)(F)F)cc2)=N1
CC1CCCN(C(=O)C(C)Nc2cc(Cl)ccc2N2CCOCC2)C1 (stereo not given)
Cc1cc(N(C)C)nc(Nc2ccc(NC(=O)c3ccccc3Cl)cc2)n1
COc1cc(-c2nc(-c3ccccc3)c(-c3ccccc3)[nH]2)cc(OC)c1O
CCC(C)NC(=O)Nc1ccc(-c2cccc(-c3nc4c(C)cccc4[nH]3)c2)cc1 (stereo not given)
N#Cc1cccc(CN2CCCN(Cc3cccc(C(=O)Nc4ccc(Cl)cc4)c3)CC2)c1
CC(CCNc1c2ccccc2nc2ccccc12)N1CCN(C)CC1 (stereo not given)
CCN(CC)c1nc(N)c2c(N)nc3c(c2c1C#N)C(=O)CN3Cc1ccccc1
Cc1ccc(-c2cc(C(=O)Nc3ccc(S(=O)(=O)N4CCOCC4)cc3)[nH]n2)c(O)c1C
COc1ccc(Br)cc1/C=C/C(=O)Nc1ccc(C2CCN(C)CC2)cc1
CC(C)Cn1c(N)cc(=O)n(C)c1=O
CC1(C)N=C(N)N=C(N)N1OCCCO
O=C(/C=C/c1ccc(Cl)c(Cl)c1)NCCCCCN1CCCN(C(=O)Nc2ccc(C(F)(F)F)cc2)CC1
CCOC(=O)C(NC(=O)Cc1ccccc1)C(C)C (stereo not given)
COc1cc(Nc2ncnc3cc(OC)c(OC)cc23)cc([N+](=O)[O-])c1
COc1cc2c(cc1OC)CN(c1cc(N)c3cc(OC)c(OC)cc3n1)CC2
